# Experimental data published in the supplement of paper PMC10849652.
# About 7,900 targets were measured; listed, in parts, are those with a hit and a random draw of the rest. About 0.6% of all pairs of compound and target were hits. Values without a mark were called inactive.
# Compound: C[C@H](Nc1ncnc2nc[nH]c12)c1cc2cccc(Cl)c2c(=O)n1-c1ccccc1 [duvelisib]
# Test: log2 fold change, soluble protein after heating vs DMSO (PISA); higher = thermal stabilisation; K562 cells, 10 uM, 30 min; active = over 0.2 and 3.5 SD of the protein, either way, in both replicates (recomputed)
# How it was run: (§1)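 Thermal stability values are relative to control samples and come from duplicates. They are expressed as log2 fold changes. For measurement, K562 cells (2×10^6 cells/mL) received 10 μM compound for 30 min, and aliquots were heated for 3 min over 48°C-58°C, pooled, and extracted at 4°C in PBS with 0.5% NP-40. Soluble protein, the supernatant after 21,000xg for 90 min, was quantified by TMTpro 16plex LC-MS/MS with equalised channel sums.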
# Chain of UniProt O15121 (O15121 whole entry, looked up): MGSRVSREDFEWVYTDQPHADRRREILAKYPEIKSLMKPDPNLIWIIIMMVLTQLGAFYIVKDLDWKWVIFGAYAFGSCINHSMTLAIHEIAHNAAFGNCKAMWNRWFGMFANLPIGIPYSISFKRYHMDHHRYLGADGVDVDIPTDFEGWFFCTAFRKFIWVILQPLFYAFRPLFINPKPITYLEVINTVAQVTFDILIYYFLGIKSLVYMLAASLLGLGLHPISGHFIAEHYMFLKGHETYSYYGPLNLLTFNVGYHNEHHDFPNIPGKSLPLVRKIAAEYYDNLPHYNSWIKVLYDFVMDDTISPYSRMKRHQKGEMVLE
# Chain of UniProt Q04637 (Q04637 whole entry, looked up): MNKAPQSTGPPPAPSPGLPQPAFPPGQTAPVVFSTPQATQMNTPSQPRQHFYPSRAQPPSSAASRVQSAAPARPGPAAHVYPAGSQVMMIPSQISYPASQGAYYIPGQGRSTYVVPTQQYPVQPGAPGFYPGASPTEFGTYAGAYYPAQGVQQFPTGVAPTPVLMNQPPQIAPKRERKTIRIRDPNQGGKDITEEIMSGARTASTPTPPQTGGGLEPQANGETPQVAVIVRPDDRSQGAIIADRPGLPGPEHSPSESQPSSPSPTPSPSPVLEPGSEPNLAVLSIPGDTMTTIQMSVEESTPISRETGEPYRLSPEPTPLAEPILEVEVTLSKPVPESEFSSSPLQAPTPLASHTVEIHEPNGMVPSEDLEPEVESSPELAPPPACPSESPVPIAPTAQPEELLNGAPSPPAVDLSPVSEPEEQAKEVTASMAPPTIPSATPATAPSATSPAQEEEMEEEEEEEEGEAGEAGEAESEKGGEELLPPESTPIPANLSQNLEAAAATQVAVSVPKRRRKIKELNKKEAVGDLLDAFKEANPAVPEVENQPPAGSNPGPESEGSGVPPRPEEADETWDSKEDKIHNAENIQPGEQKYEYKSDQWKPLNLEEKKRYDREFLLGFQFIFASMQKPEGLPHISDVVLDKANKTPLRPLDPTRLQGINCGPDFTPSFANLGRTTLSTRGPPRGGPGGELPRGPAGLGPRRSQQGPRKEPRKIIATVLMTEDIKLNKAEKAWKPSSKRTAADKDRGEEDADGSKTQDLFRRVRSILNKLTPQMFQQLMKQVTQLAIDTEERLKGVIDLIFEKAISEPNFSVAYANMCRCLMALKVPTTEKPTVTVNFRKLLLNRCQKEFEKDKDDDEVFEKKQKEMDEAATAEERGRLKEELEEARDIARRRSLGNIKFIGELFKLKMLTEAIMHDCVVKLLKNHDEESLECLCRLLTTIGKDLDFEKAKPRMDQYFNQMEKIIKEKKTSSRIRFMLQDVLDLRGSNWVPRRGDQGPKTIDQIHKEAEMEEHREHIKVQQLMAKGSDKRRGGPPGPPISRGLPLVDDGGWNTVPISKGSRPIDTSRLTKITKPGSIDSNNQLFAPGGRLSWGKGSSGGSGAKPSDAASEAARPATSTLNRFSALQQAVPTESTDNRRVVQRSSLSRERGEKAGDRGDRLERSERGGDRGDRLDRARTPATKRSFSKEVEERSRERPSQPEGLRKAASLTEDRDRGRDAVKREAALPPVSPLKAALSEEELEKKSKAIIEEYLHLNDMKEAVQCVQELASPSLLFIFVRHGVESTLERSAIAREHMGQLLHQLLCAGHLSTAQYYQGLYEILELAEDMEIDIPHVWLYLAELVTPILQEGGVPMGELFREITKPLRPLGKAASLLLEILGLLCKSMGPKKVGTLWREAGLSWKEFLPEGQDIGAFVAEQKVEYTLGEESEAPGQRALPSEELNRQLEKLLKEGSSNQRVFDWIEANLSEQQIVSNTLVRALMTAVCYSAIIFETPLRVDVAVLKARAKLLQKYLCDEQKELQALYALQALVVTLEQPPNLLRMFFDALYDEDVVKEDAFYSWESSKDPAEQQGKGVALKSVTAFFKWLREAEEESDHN
# Chain of UniProt Q9NZJ5 (Q9NZJ5 whole entry, looked up): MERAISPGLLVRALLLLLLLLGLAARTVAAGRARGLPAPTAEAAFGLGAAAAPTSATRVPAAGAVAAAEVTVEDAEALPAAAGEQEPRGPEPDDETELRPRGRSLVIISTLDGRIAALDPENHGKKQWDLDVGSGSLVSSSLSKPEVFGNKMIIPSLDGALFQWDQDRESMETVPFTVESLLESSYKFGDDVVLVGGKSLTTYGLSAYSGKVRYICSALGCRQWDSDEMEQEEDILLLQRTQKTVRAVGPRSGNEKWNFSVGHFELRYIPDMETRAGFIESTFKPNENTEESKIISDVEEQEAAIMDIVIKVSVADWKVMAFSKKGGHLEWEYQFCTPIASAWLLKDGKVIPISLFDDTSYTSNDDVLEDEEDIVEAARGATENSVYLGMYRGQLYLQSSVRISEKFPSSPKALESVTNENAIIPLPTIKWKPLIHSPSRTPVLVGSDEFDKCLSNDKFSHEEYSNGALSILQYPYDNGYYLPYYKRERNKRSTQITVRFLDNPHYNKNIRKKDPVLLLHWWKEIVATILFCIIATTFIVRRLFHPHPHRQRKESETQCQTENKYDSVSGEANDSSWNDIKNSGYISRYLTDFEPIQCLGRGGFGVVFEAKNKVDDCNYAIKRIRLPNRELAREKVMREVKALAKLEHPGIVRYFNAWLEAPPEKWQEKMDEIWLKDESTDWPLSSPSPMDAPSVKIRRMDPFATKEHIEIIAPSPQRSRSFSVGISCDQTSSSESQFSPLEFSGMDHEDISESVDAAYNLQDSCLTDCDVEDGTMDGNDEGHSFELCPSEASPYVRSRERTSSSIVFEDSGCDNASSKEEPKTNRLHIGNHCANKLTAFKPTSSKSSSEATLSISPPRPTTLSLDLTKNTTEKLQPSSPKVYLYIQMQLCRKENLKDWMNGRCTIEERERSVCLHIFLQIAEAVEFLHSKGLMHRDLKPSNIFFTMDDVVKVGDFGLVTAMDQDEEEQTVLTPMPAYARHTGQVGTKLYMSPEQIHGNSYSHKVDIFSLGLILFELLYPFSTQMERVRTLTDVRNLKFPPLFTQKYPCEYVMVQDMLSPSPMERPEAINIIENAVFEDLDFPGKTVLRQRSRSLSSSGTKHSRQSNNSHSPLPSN
# Chain of UniProt P25774 (P25774 whole entry, looked up): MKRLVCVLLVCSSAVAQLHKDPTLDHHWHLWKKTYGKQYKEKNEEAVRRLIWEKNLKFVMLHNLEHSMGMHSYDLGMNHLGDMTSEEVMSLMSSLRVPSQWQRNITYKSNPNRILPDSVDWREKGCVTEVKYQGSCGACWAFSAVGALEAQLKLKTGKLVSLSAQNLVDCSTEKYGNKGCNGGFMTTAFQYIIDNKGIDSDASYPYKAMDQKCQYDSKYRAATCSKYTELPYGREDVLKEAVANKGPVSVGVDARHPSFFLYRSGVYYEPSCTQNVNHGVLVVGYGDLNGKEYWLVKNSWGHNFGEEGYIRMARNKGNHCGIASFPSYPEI
# Chain of UniProt Q8N8J7 (Q8N8J7 whole entry, looked up): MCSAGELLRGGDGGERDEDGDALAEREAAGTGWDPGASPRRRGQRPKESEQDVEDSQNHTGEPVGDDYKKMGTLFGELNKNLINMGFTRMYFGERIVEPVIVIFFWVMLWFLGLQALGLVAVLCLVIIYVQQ
# Chain of UniProt Q2TBE0 (Q2TBE0 whole entry, looked up): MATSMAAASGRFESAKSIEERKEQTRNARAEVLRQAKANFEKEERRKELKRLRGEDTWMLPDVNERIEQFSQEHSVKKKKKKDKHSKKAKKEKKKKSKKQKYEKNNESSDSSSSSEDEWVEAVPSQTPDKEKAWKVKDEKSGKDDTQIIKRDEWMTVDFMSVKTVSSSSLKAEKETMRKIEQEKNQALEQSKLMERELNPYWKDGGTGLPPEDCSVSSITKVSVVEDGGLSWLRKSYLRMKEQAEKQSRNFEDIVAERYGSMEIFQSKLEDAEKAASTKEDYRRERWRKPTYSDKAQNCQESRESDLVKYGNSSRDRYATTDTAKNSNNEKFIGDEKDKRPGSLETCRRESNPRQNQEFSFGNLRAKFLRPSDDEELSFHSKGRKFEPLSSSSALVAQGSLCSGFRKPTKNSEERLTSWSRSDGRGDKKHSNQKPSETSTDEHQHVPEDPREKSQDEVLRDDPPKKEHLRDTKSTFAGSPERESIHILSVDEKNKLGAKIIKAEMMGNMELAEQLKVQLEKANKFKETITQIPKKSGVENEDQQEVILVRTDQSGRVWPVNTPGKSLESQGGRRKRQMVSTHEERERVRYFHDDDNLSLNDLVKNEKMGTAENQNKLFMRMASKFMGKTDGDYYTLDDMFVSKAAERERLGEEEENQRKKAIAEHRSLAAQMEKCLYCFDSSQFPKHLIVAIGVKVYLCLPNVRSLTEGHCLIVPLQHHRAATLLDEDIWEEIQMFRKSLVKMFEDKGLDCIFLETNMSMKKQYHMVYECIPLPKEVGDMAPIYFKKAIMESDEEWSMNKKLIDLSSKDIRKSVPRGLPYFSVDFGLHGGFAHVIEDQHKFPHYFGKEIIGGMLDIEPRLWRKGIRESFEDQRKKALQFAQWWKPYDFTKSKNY
# Chain of UniProt Q9NYP7 (Q9NYP7 whole entry, looked up): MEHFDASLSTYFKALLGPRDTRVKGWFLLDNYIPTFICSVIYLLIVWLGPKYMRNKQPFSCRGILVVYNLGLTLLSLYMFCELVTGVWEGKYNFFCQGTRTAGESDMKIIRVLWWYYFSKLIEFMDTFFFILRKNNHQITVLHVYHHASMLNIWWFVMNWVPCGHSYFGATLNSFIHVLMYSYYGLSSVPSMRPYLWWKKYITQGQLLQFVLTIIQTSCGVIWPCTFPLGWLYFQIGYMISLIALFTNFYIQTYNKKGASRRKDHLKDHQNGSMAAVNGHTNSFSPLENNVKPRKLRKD
# Chain of UniProt Q8NBI2 (Q8NBI2 whole entry, looked up): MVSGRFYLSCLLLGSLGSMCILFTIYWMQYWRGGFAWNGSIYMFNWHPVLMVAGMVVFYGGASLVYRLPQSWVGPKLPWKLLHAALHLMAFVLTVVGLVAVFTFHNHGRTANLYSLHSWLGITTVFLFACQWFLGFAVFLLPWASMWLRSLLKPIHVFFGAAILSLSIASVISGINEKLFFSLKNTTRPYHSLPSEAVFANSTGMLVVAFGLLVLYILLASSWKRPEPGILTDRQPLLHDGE
row,Target,log2 fold change
1,EIF2AK3 (UniProt Q9NZJ5),0.031
2,CTSS (UniProt P25774),0.01
3,CWF19L2 (UniProt Q2TBE0),-0.1
4,DNAL1 (UniProt Q4LDG9),-0.013
5,DCAF4 (UniProt Q8WV16),-0.302
6,CYB561A3 isoform 2 (UniProt Q8NBI2),0.021
7,ELOVL5 isoform 2 (UniProt Q9NYP7),0.074
8,DENND10 (UniProt Q8TCE6),0.044
9,DAXX (UniProt Q9UER7),-0.001
10,DLK1 (UniProt P80370),-0.173
11,FAM117B (UniProt Q6P1L5),-0.381
12,FAM241A (UniProt Q8N8J7),-0.016
13,EDRF1 (UniProt Q3B7T1),0.129
14,DERPC (UniProt P0CG12),0.191
15,F2RL3 (UniProt Q96RI0),0.081
16,EIF4G1 (UniProt Q04637),-0.111
17,ELOVL7 (UniProt A1L3X0),-0.016
18,EIF4G3 isoform 3 (UniProt O43432),-0.082
19,ENTR1 (UniProt Q96C92),0.003
20,DEGS1 (UniProt O15121),-0.017
21,FAM160A2 isoform 2 (UniProt Q8N612),0.179
22,CYP24A1 (UniProt Q07973),-0.079

# Compound: Cc1cc(Nc2cc(CN3CCOCC3)c3nc(C)c(Cc4ccc(Cl)cc4F)n3n2)n[nH]1 [gandotinib]
# Test: as above
# How it was run: as §1
row,Target,log2 fold change
1,EIF2AK3 (UniProt Q9NZJ5),-0.113
2,CTSS (UniProt P25774),0.018
3,EHBP1 (UniProt Q8NDI1),0.015
4,CWF19L2 (UniProt Q2TBE0),0.777 (active)
5,DCAF4 (UniProt Q8WV16),0.07
6,CYB561A3 isoform 2 (UniProt Q8NBI2),-0.103
7,ELOVL5 isoform 2 (UniProt Q9NYP7),-0.34
8,DAXX (UniProt Q9UER7),0.313
9,EGR1 (UniProt P18146),-0.536
10,FAM117B (UniProt Q6P1L5),-0.164
11,DCAF12 (UniProt Q5T6F0),-0.735 (active)
12,FAM241A (UniProt Q8N8J7),-0.077
13,EDRF1 (UniProt Q3B7T1),0.098
14,DERPC (UniProt P0CG12),0.006
15,EEF2K (UniProt O00418),0.13
16,EIF4G1 (UniProt Q04637),-0.082
17,DDB1 isoform 2 (UniProt Q16531),-0.228
18,EID1 (UniProt Q9Y6B2),0.275
19,ERF (UniProt P50548),-0.29
20,DEGS1 (UniProt O15121),0.138
21,FAM160A2 isoform 2 (UniProt Q8N612),0.115
22,CYP24A1 (UniProt Q07973),0.535

# Compound: Cc1cc(Nc2cc(N3CCN(C)CC3)nc(Sc3ccc(NC(=O)C4CC4)cc3)n2)n[nH]1 [tozasertib]
# Test: as above
# How it was run: as §1
row,Target,log2 fold change
1,EIF2AK3 (UniProt Q9NZJ5),-0.359
2,DOLPP1 (UniProt Q86YN1),0.038
3,CTSS (UniProt P25774),-0.114
4,EHBP1 (UniProt Q8NDI1),0.043
5,CWF19L2 (UniProt Q2TBE0),-0.016
6,CYB561A3 isoform 2 (UniProt Q8NBI2),-0.126
7,ELOVL5 isoform 2 (UniProt Q9NYP7),-0.01
8,DENND10 (UniProt Q8TCE6),-0.063
9,DAXX (UniProt Q9UER7),-0.167
10,EGR1 (UniProt P18146),-0.131
11,FAM117B (UniProt Q6P1L5),-0.175
12,FAM241A (UniProt Q8N8J7),-0.027
13,EEF1D isoform 3 (UniProt P29692),0.212
14,F2RL3 (UniProt Q96RI0),-0.163
15,FADS1 (UniProt F5GYH4),-0.262
16,EIF4G1 (UniProt Q04637),-0.051
17,ELOVL7 (UniProt A1L3X0),-0.018
18,EIF4G3 isoform 3 (UniProt O43432),-0.013
19,EID1 (UniProt Q9Y6B2),-0.142
20,ERF (UniProt P50548),-1.2 (active)
21,DEGS1 (UniProt O15121),-0.07
22,DENND1A isoform 6 (UniProt Q8TEH3),-0.093
23,DNAJB1 (UniProt M0R128),-0.082
24,FAM160A2 isoform 2 (UniProt Q8N612),-0.28
25,CYP24A1 (UniProt Q07973),-0.05
